# Source: the supplement of paper PMC7858590
# System: human monocyte-derived macrophages (polarized)
# Experiment: cell shape (eccentricity) Z-score vs DMSO control; higher = more elongated, M2-like morphology
# Details: 5 µM; 24 h; macrophage state: M2-polarized (IL-4 + IL-13), cytokines present during treatment
# Protocol: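 Primary-screen hits were rescreened on polarized hMDMs with the differentiating cytokines (IL-4 + IL-13 or IFNg + TNFa) kept in the medium during treatment with compound at 5 uM for 24 h. The eccentricity Z-score vs DMSO wells is averaged over experiments.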
row,Structure (SMILES),cell shape (Z-score)
1,CN1c2ccccc2C(=O)N2CCc3c([nH]c4ccccc34)[C@@H]21,-7.76
2,OC(CN1CCNCC1)Cn1c2ccc(Br)cc2c2cc(Br)ccc21 (centres undefined),-13.7
3,CCCCc1ccc2[nH]c(NC(=O)OC)nc2c1,0.889
4,CN1c2cc3c(cc2N=C(c2ccc(C(=O)O)cc2)c2ccccc21)C(C)(C)CCC3(C)C,-8.56
5,COC(=O)Nc1nc2cc(Sc3ccccc3)ccc2[nH]1 [Fenbendazole],-14.3
6,C=C1C(=O)O[C@@H]2C3=C(C)CC[C@]34O[C@@H](C[C@@H]4C)[C@H]12,13
7,CC1(C)O[C@@H]2C[C@H]3[C@@H]4CCC5=CC(=O)CC[C@]5(C)[C@@]4(F)[C@@H](O)C[C@]3(C)[C@]2(C(=O)CCl)O1,-13.7
8,CCCS(=O)(=O)Nc1ccc(F)c(C(=O)c2c[nH]c3ncc(-c4ccc(Cl)cc4)cc23)c1F [Vemurafenib],-1.16
9,C[C@H]1CN([C@@H](C)CO)C(=O)Cc2cc(NC(=O)CCC(F)(F)F)ccc2O[C@H]1CN(C)S(=O)(=O)c1ccc(Cl)cc1,-11
